High-throughput results from PubChem BioAssay.
MITF primary: blocks human microphthalmia-associated transcription factor | AlphaScreen MITF homodimerization, bead proximity signal | O75030 | AID 1259374 | 0.91% of 650,000 active | inhibition, % at 2.6 µM; in the data active = inhibition above about 50%;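 note: 0% = vehicle wells with protein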
FBW7 act: human FBW7 E3 ligase activation, primary screen; AlphaScreen FBW7–phospho-cyclin E peptide binding, activator screen; normalized activity (activation), % at 26.1 µM; 0.13% of 650,000 active; AID 1259310; in the data active = normalized activity above about 1.9%;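 note: purified mutant Fbw7 with reduced substrate affinity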
TEAD-YAP block: TEAD-YAP interaction inhibition. HEK-TIYL cells, TEAD-Gal4/YAP UAS-luciferase luminescence. AID 1259422. inhibition, % at 9.12 µM. 1.4% of 640,000 active; in the data active = inhibition above about 32%;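 note: 0% = median of test compound wells and 100% = reference inhibitor wells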
GPR151 ag: activators of human GPR151; 1% of 650,000 active; AID 1508602; activation, % at 11.2 µM; PathHunter beta-arrestin GPR151 cells, luminescence; Q8TDV0; in the data active = activation above about 4.9%;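 note: 0% = median of compound wells and 100% = cells with positive control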
GPR151 conf act: human GPR151 activation, confirmation screen. shares compounds with GPR151 ag. 6,700 tested, under 10 active. GPR151 PathHunter beta-arrestin cells, luminescence, 90 min; % of EA-reagent control over plate median. AID 1508609. activation, % at 11.2 µM;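 active = mean percent activation across replicates above the confirmation screen cutoff of 4.91%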
GPR119 counter: GPR119 activation, counter-screen for GPR151 activators. 0.3% of 6,700 active. shares compounds with GPR151 ag. activation, % at 11.2 µM. GPR119 PathHunter beta-arrestin cells, luminescence, 90 min; 0 = compound-well median, 100 = enzyme-acceptor control;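 active = mean percent activation in the counterscreen above 29.09%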;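 note: counterscreen on off-target GPR119 to flag nonselective hits from the GPR151 activator screen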
Target sequence (Q8TDV5 whole entry, looked up): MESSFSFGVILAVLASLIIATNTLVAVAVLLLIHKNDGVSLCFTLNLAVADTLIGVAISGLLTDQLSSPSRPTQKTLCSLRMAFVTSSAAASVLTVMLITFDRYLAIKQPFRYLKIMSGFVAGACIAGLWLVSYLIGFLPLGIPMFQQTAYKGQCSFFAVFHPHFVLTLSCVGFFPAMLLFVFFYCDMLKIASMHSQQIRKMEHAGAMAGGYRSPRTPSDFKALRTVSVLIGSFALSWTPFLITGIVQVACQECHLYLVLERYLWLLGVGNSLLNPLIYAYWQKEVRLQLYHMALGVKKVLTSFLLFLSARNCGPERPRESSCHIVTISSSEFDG
The depositor's hits bear a star; / = no result given. In the library only some 3.4% were active in any assay of this set; here they are far more common.

SMILES	MITF primary	FBW7 act	TEAD-YAP block	GPR151 ag	GPR151 conf act	GPR119 counter
Cc1ccc(C)c(NS(=O)(=O)c2c(C)ccc3nsnc23)c1	-9	0	-5	1	/	/
Cc1cccc(-c2nnc(SCC(=O)NCCc3ccccc3)n2C)c1	-17	0	-3	1	/	/
Cc1ccc2nc(NC(=O)c3ccc([N+](=O)[O-])cc3)sc2c1	17	0	-12	0	/	/
Cn1c(=O)c2c(nc(NCCO)n2Cc2ccc(Br)cc2)n(C)c1=O	6	0	21	5.5*	1	4
C=CCOC(=O)C1=C(C)NC(C)=C(C(=O)OCC=C)C1c1cccc(Oc2ccccc2)c1	9	1	3	7.1*	0	-4
Nc1ccc2c(c1)S(=O)(=O)c1cc(N)ccc1O2	3	0	-59	7.4*	0	-6
O=C(COc1ccc(Cl)cc1Br)N/N=C/c1cc([N+](=O)[O-])ccc1O	-5	0	-4	5.1*	1	11
COC(=O)C(=Cc1cc(OC)c(O)c([N+](=O)[O-])c1)C(=O)OC	21	0	4	5.7*	0	8
O=C(COc1ccc(Br)cc1)NCc1ccco1	8	0	-12	0	/	/
CCOc1cc(N2CCOCC2)c(OCC)cc1NC(=O)CN(CC)C1CCCCC1	-2	0	13	0	/	/
Cc1nn(C)c(C)c1-c1cccc(C(N)=O)c1	-5	0	0	0	/	/
C/C(CC(=O)Nc1cc([N+](=O)[O-])ccc1C)=N\NC(=O)C(=O)NCCO	-4	0	-8	8.3*	0	9
CCCNC(=O)C(=O)NCC1CCCN1S(=O)(=O)c1ccc(C)cc1 (stereo unspecified)	3	0	10	2	/	/
CCCNC(=O)c1ccc2c(c1)NC(=O)c1ccccc1S2	-2	0	-1	1	/	/
COCc1ccc([C@@H]2C[C@H]3CN(C4Cc5ccccc5C4)C(=O)[C@]34CCCN24)o1	6	0	-6	4	/	/
CC(C)N(CCNC(=O)c1cccc(-c2ccc3c(ccn3C)c2)n1)C(C)C	-9	2.2*	9	12*	1	4
COCCn1c(=S)[nH]c2cc(C(=O)N3CCc4ccccc43)ccc2c1=O	-14	0	5	2	/	/
O=C(COc1ccccc1[N+](=O)[O-])Nc1cccc(Cl)c1Cl	13	0	-56	0	/	/
CCOC(=O)c1c(NC(=O)C2C3C=CC(C3)C2C(=O)O)sc2c1CCCCC2 (stereo unspecified)	5	0	16	5.5*	0	-7
COC(=O)c1ccc(NC(=O)/C=C/c2ccccc2Cl)cc1	5	1	-5	6.1*	0	6
Cc1ccc2c(c1)C(=C(C#N)C#N)C=C(c1cccs1)O2	1	0	-9	5.3*	0	10
Nc1c(Cl)cc(Cl)cc1C(=O)OCC(=O)N1CCCC1	4	0	-6	7.5*	2	5
NC(=O)C[n+]1cccc(/C=N/O)c1	3	0	-3	6.3*	0	-2
CC(C)CCN1C(=O)CC(NNC(=O)c2ccc(F)cc2)C1=O (stereo unspecified)	0	0	-8	5.7*	1	2
C/C(=N/NC(=S)Nc1cccc(C)c1)c1cccc(N)c1	-1	0	1	0	/	/
